# Rows were chosen to be rich in hits. Some 19% of all compounds tested hit in one or more screens of this group.
# Pf growth 96h: P. falciparum growth inhibition at 96 hour, primary screen for plastid delayed-death inhibitors; P. falciparum luciferase reporter growth, 96 h; Potency, µM (series often up to 28.7 µM), without a hit: at the top dose activity change, negative = inhibition, actives largely listed as inhibitors; actives 6.9% (n = 320,000); AID 504834; further: potency means the concentration at half of the fitted maximal effect; on the % scale 0 is the no-effect control and ±100 the full control effect
#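 Two parasite generations (96 h, 37 C, 5% CO2) of compound exposure in infected erythrocytes (0.05% parasitemia, 2% hematocrit). Luciferase-reporter P. falciparum; decreased luminescence indicates inhibited growth, aimed at apicoplast-acting delayed death.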
# AMA1-RON2 inh: inhibitors of Plasmodium falciparum AMA1-RON2 interaction | AlphaScreen AMA1-biotinylated RON2 peptide binding | Potency, µM (doses to about 58.2 µM), without a hit: at the highest dose activity change, negative = inhibition, usual class: inhibitors | actives 0.2% (n = 360,000);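 further: potency means the concentration at half of the fitted maximal effect; 0% = vehicle wells and -100% = peptide control; nearly all actives have a fitted effect of over 45% in size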
#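 AMA1 (3D7) with his tag at 25 nM final met compounds first, then biotinylated RON2 peptide at 25 nM; detection used donor plus acceptor beads, 10 µg/mL apiece, read by AlphaScreen after 30 min at room temperature.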
# Pf growth 48h: inhibits P. falciparum growth in the first generation, 48 h | Potency, µM (titrated, usually from 28.7 µM), without a hit: at the top dose activity change, negative = inhibition, actives largely listed as inhibitors | actives 5.9% (n = 310,000) | P. falciparum luciferase growth in erythrocytes, 48 h | AID 504832; further: potency means the concentration at half of the fitted maximal effect; on the % scale 0 is the no-effect control and ±100 the full control effect
#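 Read-out is firefly luciferase luminescence from an integrated reporter in P. falciparum, so falling signal marks reduced parasite growth. Infected erythrocytes were at 2% hematocrit and 0.1% parasitemia (final) in Albumax-supplemented RPMI 1640.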
# Shiga toxin inh: blocks Shiga toxin action in Vero cells. inhibition, % at 38.7 µM. Vero cells, Shiga toxin protein synthesis inhibition reporter. actives 9.2% (n = 290,000); in the data active means inhibition mostly above about 28%, no sharp cut-off; inactive means mostly below about 43%; further: 0% is about no effect
# CHX counter: counter-screen hit for Shiga toxin inhibitors, cycloheximide | AID 2314 | actives 12% (n = 300,000) | max response, % | cell reporter, cycloheximide protein synthesis inhibition counterscreen; in the data active means max response mostly above about 13%, no sharp cut-off; inactive means mostly below about 14%; further: read at 38.3 µM for the half of the compounds with a filed dose; 0% is about no effect
# SARS PLpro yeast: SARS-CoV PLP inhibition in yeast. AID 485353. actives 0.19% (n = 330,000). S. cerevisiae expressing SARS-CoV PLpro, growth rescue. Potency, µM (top dose mostly 32.9 µM), inactives show at the highest dose activity, positive = growth rescue, hits mostly activators; calls by dose curve; further: potency means the concentration at half of the fitted maximal effect; 0% is about no effect; nearly all actives have a fitted effect of over 55% in size
# Starred values were filed as active, the others as inactive; ? = inconclusive; · = no result given; [ ] = dose if it differs, or a comment. Unless noted, the call rests on the fitted dose curve; in most records, active means well fitted curve in the direction sought with a large enough effect; inconclusive means small, poorly fitted or top-dose-only effect, or another doubt; inactive means no such curve, though single readings can be large; an effect the other way counts as inactive or inconclusive.
SMILES,Pf growth 96h,AMA1-RON2 inh,Pf growth 48h,Shiga toxin inh,CHX counter,SARS PLpro yeast
COc1ccc(NC(=S)Nc2cnc3ccccc3c2)c(OC)c1,?,-2%,-7%,-4,15,0%
O=C(Nc1ccc(F)cc1F)c1cc(-c2ccco2)on1,2%,-1%,253%,93*,31*,-5%
CN(C(=O)COc1cc(=O)n(C)c2ccccc12)c1ccc(Br)cc1,10µM*,-12%,?,-5,5,4%
CN(C)c1ccc(/C=N/NC(=O)c2ccc3c(c2)OCO3)cc1,214%,-1%,41%,91*,39*,-3%
CC(/C=C/c1ccc(N(C)C)cc1)=N\N=C1\NC(=O)CC(C(=O)Nc2ccccc2)S1 (stereo not given),23%,5%,62%,63*,49*,-1%
CNC(=O)CN1C(=O)COc2ccc(S(=O)(=O)N3CCCCCC3)cc21,12%,-10%,10%,-9,-2,-2%
CS(=O)c1ccccc1-c1nc(-c2cccc(Cl)c2)no1 (stereo not given),74%,2%,368%,36,53*,-4%
COCCNC(=O)C(c1ccc(O)cc1)N(Cc1ccccc1)C(=O)CCC(=O)Nc1nccs1 (stereo not given),3%,-8%,2%,-10,-5,-6%
C/C(CC(=O)Nc1ccccn1)=N\NC(=O)c1ccccc1,42%,·,24%,21,30*,-9%
O=C(Nc1cccc(S(=O)(=O)N2CCCCCC2)c1)c1ccc2ccccc2n1,?,-22%,?,3,22*,14%
COc1ccc(NC(=O)c2ccc(S(=O)(=O)N3CCOCC3)cc2)c(OC)c1,4.7µM*,1%,-4%,15,1,7%
O=C(COc1ccccc1)NCc1ccco1,·,4%,·,·,·,·
CCOC(=O)N1CCN(CC(=O)Nc2nnc(C(F)(F)F)s2)CC1,31%,36%,-12%,4,6,-2%
O=S(=O)(NCC1CCCO1)c1ccc(-c2ccc(Cl)cc2)cc1 (stereo not given),42%,-8%,0%,20,17*,-1%
CC1CCN(c2nc3nonc3nc2N2CCC(C)CC2)CC1,-18%,-9%,1%,-8,5,5%
O=C(N/N=C/c1ccc2c(c1)OCO2)C(=O)Nc1cccc(Cl)c1,-12%,20%,24%,65*,16*,3%
CCc1ccc(C(=O)NNc2ccc(C)c(Cl)c2)cc1,51%,?,?,10,9.9*,-4%
Cc1ccc(-c2nc(C(=O)NCCCN3CCOCC3)cc3c2[nH]c2ccccc23)cc1,6.6µM*,-14%,5.9µM*,-2,-4,-7%
COc1ccc(CCNC2=NCCS2)cc1OC,0%,-17%,-100%,32*,41*,0%
CCOC(=O)C(C)Sc1nc(-c2ccc(OC)cc2)nc2c1c(=O)n(C)c(=O)n2C (stereo not given),?,·,14%,-8,1,4%
Cc1nc(CNC(=O)c2cc(COc3c(F)cccc3F)on2)cs1,7%,23%,12%,39,12,-3%
COC(=O)c1cccc(Cn2nc(C)c([N+](=O)[O-])c2C)c1,18%,10%,18%,-9,7,1%
Cc1cccc(N=Nc2ccc(N(C)C)cc2)c1,148%,16µM*,208%,126*,43*,0%
Oc1ccc2ccccc2c1/C=N/Nc1ccccc1,?,-3%,-10%,3,3,-12%
Cc1ccc(CNc2nc(C)c(C(=O)N(C)C)s2)cc1,23%,-1%,-47%,65*,28*,8%
SMILES,Pf growth 96h,AMA1-RON2 inh,Pf growth 48h,Shiga toxin inh,CHX counter,SARS PLpro yeast
CCC(c1nnnn1-c1ccc2c(c1)OCCO2)N1CCN(c2ccc(C(F)(F)F)cc2[N+](=O)[O-])CC1 (stereo not given),·,-27%,·,·,·,·
CC(=O)Nc1ccc(O)c(-c2nc3ccccc3s2)c1,163%,0%,142%,131*,49*,-5%
CCOC(=O)c1ccccc1NC(=O)Cc1c(C(=O)O)n(C)c2ccccc12,25%,-11%,-3%,-3,0,0%
Nc1ccc2nc(NC(=O)C3CCCCC3)sc2c1,6%,4%,101%,104*,57*,-1%
CCN1CC(O)=C(c2nc3ccccc3s2)C1=N,·,-2%,45%,27,24*,-10%
CC1(Oc2ccccc2-c2ccno2)CCN(Cc2csc3ccccc23)C1 (stereo not given),·,-15%,·,·,·,·
COc1ccc(-c2nc(=S)[nH][nH]2)cc1,?,12%,89%,108*,13*,4%
COc1ccc(/C=C/C(=O)C(C(N)=O)=C2SCCS2)cc1,-29%,-7%,-27%,49*,31*,15%
COc1cc2ccccc2cc1C(=O)N1CC(C)OC(C)C1 (stereo not given),·,0%,·,·,·,·
COc1ccc(NC(=S)Nc2ccccc2)cc1,-30%,11%,19%,2,7,5%
CCCOc1ccc(C(=O)Nc2ccc(NC(=O)c3cccs3)cc2)cc1,-21%,-4%,3%,49*,13,2%
COc1cc(/C=C/C(=O)c2c(O)ccc3c(C)cc(=O)oc23)ccc1O,?,-16%,?,-10,-3,·
Cc1cc(C)c(NC(=O)CS)c(Cl)c1,?,5%,-17%,1,-5,1%
O=C(N/N=C/c1cccnc1)c1ccccc1Br,-4%,-2%,18%,47,12,-2%
COc1ccc(NC(=O)CN(C)C(=O)c2cnc(Cl)c(Cl)c2)cc1,18%,-9%,13%,-6,-5,1%
CCc1nonc1NC(=O)c1oc2cc(Br)ccc2c1C,?,6%,9.3µM*,19,15*,3%
COCc1cc(=O)[nH]c(Nc2nc3ccccc3o2)n1,-16%,47%,?,65*,61*,1%
O=C(NCCCN1CCCC1=O)c1sc2ccccc2c1Cl,4%,27%,27%,39*,29*,-5%
COc1ccccc1NC(=O)Nc1ccc(Cl)c(S(=O)(=O)Nc2ccccc2OC)c1,?,18%,-17%,-2,-2,6%
CNCCCC1Sc2ccccc2Oc2ccccc21 (stereo not given),9.3µM*,14%,?,-8,-4,2%
N#Cc1ccc(CSc2nnc(-c3cnccn3)o2)cc1,?,-7%,11%,2,-2,4%
Cc1cc(O)cc(O)c1/C=N/NC(=O)c1ccc2c(c1)OCCO2,·,138%,·,·,·,·
Cc1onc(-c2ccccc2)c1C(=O)Nc1ccc(Br)cc1Cl,2%,-12%,15µM*,7,-2,1%
